From PubChem BioAssay (NCI)
“And” between values parts separate entries of the source, which are not always exact repeats. Identical values can stand only once. This is part of a sample that, as a whole, favours compounds with a hit. Of some 79,000 tested, about 15% had one in any assay. The source holds several records for some structures; these can differ, active in one and inactive in another. The source made the active and inactive calls. Rule as the data show it: active = growth inhibition above about 70%; inactive = the rest.

Tests used:
[1] = NCI Yeast Anticancer Drug Screen. Data for the rad50 strain (AID 155);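 also: 0% = growth of vehicle-only cultures of the same strain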; settings: S. cerevisiae rad50 strain growth inhibition, stronger effect = higher value
Procedure, shortened: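 Vehicle-treated cultures provide the reference for the growth inhibition reported for compound-exposed, repair-deficient yeast.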

[2] = NCI Yeast Anticancer Drug Screen. Data for the mec2-1 strain (AID 157); settings: S. cerevisiae mec2-1 strain, stronger effect = higher value
Procedure, shortened: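 mec2-1 yeast strain, carrying an alteration in DNA damage repair or cell cycle control, was exposed to compounds; growth inhibition was measured relative to vehicle-treated controls.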

[3] = NCI Yeast Anticancer Drug Screen. Data for the sgs1 mgt1 strain (AID 161);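 also: 0% = growth of cultures given vehicle only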; settings: S. cerevisiae sgs1 mgt1 strain, stronger effect = higher value
Procedure, shortened: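 Percent growth inhibition was derived by comparing compound-exposed mutant yeast with vehicle-exposed cultures. The strain carries alterations in DNA damage repair.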

[4] = NCI Yeast Anticancer Drug Screen. Data for the cln2 rad14 strain (AID 165);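 also: 0% = growth equal to vehicle treated cultures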; settings: S. cerevisiae cln2 rad14 strain, stronger effect = higher value
Procedure, shortened: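 Yeast carrying cln2 and rad14 alterations (cell cycle control and DNA damage repair) were exposed to compounds. Growth inhibition was measured against vehicle-treated controls.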

[5] = NCI Yeast Anticancer Drug Screen. Data for the bub3 strain (AID 167); settings: S. cerevisiae bub3 mutant strain, stronger effect = higher value
Procedure, shortened: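 Mutant yeast screening strain plus compound; vehicle-treated cultures serve as the 0% inhibition reference.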

[6] = NCI Yeast Anticancer Drug Screen. Data for the mlh1 rad18 strain (AID 175); settings: S. cerevisiae mlh1 rad18 strain growth inhibition, stronger effect = higher value
Procedure, shortened: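 Growth inhibition of the yeast strain was measured after compound exposure and expressed relative to vehicle-treated controls. The strain carries defined defects in DNA damage repair.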

[7] = at 5.0 µM (retest, dose inferred, filed as 0.5)
[8] = at 50.0 µM (retest, dose inferred, filed as 5.0)

Measured: growth inhibition

O=Cc1cc([N+](=O)[O-])cc(CCl)c1O
inactive: [1]; [7] -119% | [1]; [8] 26% | [1]; at 50.0 µM 20.7% | [2]; [7] -52% | [2]; [8] -31% | [2]; at 50.0 µM 13.2% | [3]; [7] -59% | [3]; [8] -8% | [3]; at 50.0 µM 15.2% | [4]; [7] -58% | [4]; [8] -17% | [4]; at 50.0 µM 20.1% | [5]; [7] -71% | [5]; [8] -32% | [5]; at 50.0 µM -6.45% | [6]; [7] -123% | [6]; [8] -28% | [6]; at 50.0 µM 27.9%

COc1ccc2c(c1)C(Cc1ccc(Oc3ccc(CC4c5cc(OC)ccc5CC[N+]4(C)C)cc3)cc1)[N+](C)(C)CC2 (stereo unspecified)
inactive: [1]; [7] -12% | [1]; [8] 62% | [2]; [7] -6% | [2]; [8] 51% | [3]; [7] -7% | [4]; [7] -4% | [4]; [8] 54% | [5]; [7] -3% | [6]; [7] -10%
active: [1]; at 50.0 µM 96.8% | [2]; at 50.0 µM 97.2% | [3]; [8] 91% | [3]; at 50.0 µM 99.2% | [4]; at 50.0 µM 72% | [5]; [8] 82% | [5]; at 50.0 µM 84.7% | [6]; [8] 95% | [6]; at 50.0 µM 98.8%

COc1ccc(Oc2ccccc2N)cc1
inactive: [1]; [7] 0% | [2]; [7] -1% | [2]; at 50.0 µM 59.3% | [3]; [7] -2% | [3]; at 50.0 µM 69.3% | [4]; [7] -8% | [5]; [7] 6% | [5]; at 50.0 µM 63.4% | [6]; [7] -3%
active: [1]; [8] 93% | [1]; at 50.0 µM 83.7% | [2]; [8] 95% | [3]; [8] 93% | [4]; [8] 95% | [4]; at 50.0 µM 88.3% | [5]; [8] 93% | [6]; [8] 96% | [6]; at 50.0 µM 90.5%

NNc1ccc2ccccc2c1
90.2% (active) and 29.1% (inactive): [4]; at 50.0 µM
95.5% (active) and 26.1% (inactive): [3]; at 50.0 µM
97.2% (active) and 22.5% (inactive): [1]; at 50.0 µM
active: [1]; [8] 86% | [5]; [8] 77% | [6]; [8] 91%
inactive: [1]; [7] 28% | [2]; [7] 4% | [2]; [8] 56% | [3]; [7] 13% | [3]; [8] 57% | [4]; [7] 16% | [4]; [8] 30% | [5]; [7] 16% | [6]; [7] 33%
91.2% (active) and 21.1% (inactive): [5]; at 50.0 µM
97.2% (active) and 25.7% (inactive): [6]; at 50.0 µM
85.6% (active) and 2.95% (inactive): [2]; at 50.0 µM

COc1ccc(N/N=C(\CCN(C)C)c2ccccc2)cc1
active: [1]; at 50.0 µM 80.7% | [5]; [8] 78% | [6]; [8] 78% | [6]; at 50.0 µM 94.8%
inactive: [1]; [7] 7% | [1]; [8] 51% | [2]; [7] -2% | [2]; [8] 40% | [2]; at 50.0 µM 3.7% | [3]; [7] 16% | [3]; [8] 61% | [3]; at 50.0 µM 56.9% | [4]; [7] 6% | [4]; [8] 32% | [4]; at 50.0 µM 57.9% | [5]; [7] -6% | [5]; at 50.0 µM 49.2% | [6]; [7] 12%

O=C(c1ccccc1)C(c1ccccc1)C(O)c1ccc([N+](=O)[O-])cc1 (stereo unspecified)
active: [1]; [8] 89% and 99% | [1]; at 50.0 µM 96% and 98.2% | [2]; [8] 96% and 99% | [2]; at 50.0 µM 98.4% and 99.5% | [3]; [8] 94% and 99% | [3]; at 50.0 µM 97.1% and 98.8% | [4]; [8] 96% and 99% | [4]; at 50.0 µM 94.8% and 99.2% | [5]; [8] 92% and 99% | [5]; at 50.0 µM 95.6% and 98.9% | [6]; [8] 95% and 99% | [6]; at 50.0 µM 96.7% and 99.5%
inactive: [1]; [7] 9% and 2% | [2]; [7] 13% and -8% | [3]; [7] 6% and -14% | [4]; [7] 9% and 3% | [5]; [7] 19% and 1% | [6]; [7] 11% and 6%

CC12CCCCC1C/C(=N/NC(N)=O)CC2 (stereo unspecified)
inactive: [1]; [7] -135% | [1]; [8] -78% | [1]; at 50.0 µM 8.9% and 3.8% | [2]; [7] -52% | [2]; [8] -45% | [2]; at 50.0 µM 13.1% and 1.25% | [3]; [7] -64% | [3]; [8] -54% | [3]; at 50.0 µM -5.85% and -9.35% | [4]; [7] -58% | [4]; [8] -42% | [4]; at 50.0 µM 41.9% and -25.8% | [5]; [7] -62% | [5]; [8] -49% | [5]; at 50.0 µM -4.1% and -11.3% | [6]; [7] -123% | [6]; [8] -99% | [6]; at 50.0 µM 14.5% and 10.7%
